# From PubChem BioAssay AID540317 (National Center for Advancing Translational Sciences (NCATS), 2011)
# The whole screen tested about 390,000 compounds, of which about 2,200 (0.56%) were called active. Inconclusive results (about 3%) are left out. For the sample, actives were picked, then their nearest neighbours and some compounds at random. A number with no mark means an inactive call. Calls follow the shape of the dose curve; as a rule, active = well fitted inhibition curve with a large enough effect; inconclusive = small, poorly fitted or top-dose-only effect; inactive = no such curve, though single readings can be large or run the other way.
# Target: Chromobox protein homolog 1 (Homo sapiens) (UniProt P83916)
# Assay: HTS for Inhibitors of HP1-beta Chromodomain Interactions with Methylated Histone Tails; also: nearly all actives have a fitted effect of over 70% in size
# Conditions: AlphaScreen HP1-beta / biotin-H3K9me3 peptide binding; series mostly up to 114 µM; activity change, negative = inhibition: at the top concentration
# Excerpt: As our understanding of epigenetics expands, it is becoming clear that players in this field are potential targets for drug development. This area of epigenetic therapy has established applications for the treatment of cancer and neurological diseases. We have been involved in this field for a number of years and have performed high-throughput screens to identify the first small molecule inhibitors of protein methyltransferases. These methyltransferases target multiple substrates, and thus regulate many arms of an epigenetic pathway. The methylation of different substrates often generates docking sites for effector proteins that harbor binding domains (chromo, tudor, PHD, MBT and ANK repeats). It has been proposed that the binding sites generated for different proteins by these post-translational modifcations mediate downstream effects on chromatin. Consistent with this theory, di- and tri-methylation of histone H3K9 facilitates the binding of heterochromatin protein HP1. The HP1 protein harbors a chromodomain that is responsible for the methyl-dependent interaction between HP1 and lysine 9 of histone H3. HP1 was first described in flies as a heterochromatin associated protein that can regulate gene silencing. It harbors a chromodomain that binds H3K9me3. In addition, it harbors a chromoshadow domain that interacts with a large number of proteins that are involved in heterochromatin formation and gene repression. There are three highly related HP1 isoforms. All three variants are associated with pericentric heterochromatin and it is not clear whether they have specific or redundant functions. MPP8 is also involved in the repression of gene in euchromatic regions (unpublished data) and like HP1 its chromodomain binds H3K9me3. MPP8 harbors an ankyrin repeat region that is likely involved in binding and recruiting interacting proteins with transcriptional repressive function, much like the chromoshadow domain of HP1 does. We hypothesize that by inhibiting specific protein-protein interactions we will be able to develop compounds that block a single arm of an epigenetic pathway. The specificity attained by blocking a single protein-protein interaction will be far greater than that attained by blocking the enzyme that regulates one of many interactions. Low-affinity protein-protein interactions (Kd in the single- to double-digit micromolar range) such as those discussed here have been very difficult to assay by traditional techniques such as fluorescence polarization or fluorescence resonance energy transfer. We have developed a sensitive chemiluminescence-based assay (Quinn, et al. 2009), which serves as the starting point for this project. The following is a validation assay to identify lead compounds that can block methyl-dependent protein-protein interactions (specifically HP1-beta), which can be used as probes to analyze these methyl-driven interactions and perhaps even developed into targeted epigenetic therapies. NIH Chemical Genomics Center [NCGC] NIH Molecular Libraries Probe Centers Network [MLPCN] MLPCN Grant: DA031087 Assay Submitter (PI): Mark Bedford, University of Texas, Medical Anderson Cancer Center, TX
# To each well, 2 uL of HP1-beta protein (final 50 nM) and 1 uL biotinylated histone peptide trimethylated at Lys9 [b-H3(1-18)K9me3] (final 50 nM) was added in 1x PBS buffer, pH 7.4, containing 0.01% Tween-20 using a nanoliter dispenser. Formation of a protein-peptide complex proceeded at room temperature for 30 min. A Kalypsys pin-tool was employed to transfer 23 nL of library compound solution in DMSO to each well. Aurintricarboxylic acid (ATA) was used as an intraplate control with a 12-point titration in duplicate. Following a 30 min incubation of the protein-peptide complex with compounds at room temperature, a mixture of 40 ug/mL each streptavidin-coated donor and nickel chelate acceptor AlphaScreen beads (final 10 ug/mL) was added in a 1 uL dispense for a final volume of 4 uL. […]
# Potency is read from the fitted curve at half-maximal effect.
# Sequence of Chromobox protein homolog 1 (Homo sapiens) (P83916 whole entry, looked up): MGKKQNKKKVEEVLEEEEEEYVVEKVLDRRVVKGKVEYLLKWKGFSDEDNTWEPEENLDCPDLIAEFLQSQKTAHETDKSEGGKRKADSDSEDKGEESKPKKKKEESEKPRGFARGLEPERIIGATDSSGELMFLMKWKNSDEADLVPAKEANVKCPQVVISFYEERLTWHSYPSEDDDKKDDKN
Structure (SMILES),"activity change, negative = inhibition",Potency
CC1(C)N=C(SCc2ccccc2Cl)c2ccccc2N1,259%,
Cc1cc(C)cc(OC(C)C(=O)Nc2nc3c(s2)CCCC3)c1 (centres undefined),-9.84%,
Cc1csc2nc(COC(=O)c3ccccc3NC(=O)c3ccccc3Cl)cc(=O)n12,-3.59%,
Clc1ccccc1CSc1nnc(-c2ccco2)c(-c2ccco2)n1,,20 µM (active)
COc1cccc(-c2n[nH]c3c2C(c2cccc(O)c2)N(C)C3=O)c1 (centres undefined),10.2%,
Cc1ccc(C)c(N2C(=O)N(Cc3c(F)cccc3Cl)c3ccccc3S2(=O)=O)c1,51.8%,
CCOc1ccccc1NC(=O)Cn1c2ncccc2c(=O)n1-c1ccc(C)c(C)c1,15.2%,
CN1CCN(C(CNC(=O)c2ccccc2F)c2ccc3c(c2)OCO3)CC1 (centres undefined),23.5% [at 57 µM],
COC(=O)c1cc(NC(=O)c2cnc(SC)nc2-c2ccccc2)cc(C(=O)OC)c1,36.3%,
COc1cc(C(=S)NCc2ccccc2)cc(Br)c1O,,7.94 µM (active)
CCC(Sc1nnc(-c2ccc(OC)cc2)c(-c2ccc(OC)cc2)n1)C(=O)NC1CCCCC1 (centres undefined),27.6%,
CC(=O)N1CC[n+]2c(-c3ccc([N+](=O)[O-])cc3)csc21,,10 µM (active)
O=C1C2C(c3ccccc3)CC=CC2C(c2ccoc2)N1Cc1ccccc1 (centres undefined),5.79%,
Clc1cccc(-n2ncc3c(NCCc4ccccc4)ncnc32)c1,97.1%,
Cc1ccc(CNS(=O)(=O)c2ccc(-c3cc(C(F)(F)F)on3)s2)cc1,48.9%,
CCc1ccc(NC(=O)C(C)OC(=O)/C=C/c2cccc([N+](=O)[O-])c2)cc1 (centres undefined),12.7%,
COc1cccc(N2CCN(c3ccc4nnc(CCC(=O)N5CCN(C)CC5)n4n3)CC2)c1,12% [at 57 µM],
FC(F)(F)C1CCCN(c2nsc3ccccc23)C1 (centres undefined),,3.16 µM (active)
COCCCn1c(Cc2csc(Nc3cccc(Cl)c3)n2)nnc1SCC(=O)OC1CCCCC1,,50.1 µM (active)
Cc1cccc(C)c1NC(=O)CNC(=O)C1CCCC1,9.1%,
Cn1c(CCCOc2ccc(Cl)cc2Cl)n[nH]c1=S,-3.23%,
O=C(NC(=O)c1ccccc1N1CCCCC1)Nc1ccc(Br)cc1,32.7%,
COc1ccc(Cc2nc3ccc(C(=O)NCc4ccccc4C)cc3o2)cc1,25.6% [at 57 µM],
COc1ccc(OCCCn2c(C3CC(=O)N(c4ccc(F)cc4)C3)nc3ccccc32)cc1 (centres undefined),23%,
CCOC(=O)c1c(NC(C)=O)c2c3c(sc2n1Cc1c(C)cc(C)cc1C)CCCC3,52.9%,

Structure (SMILES),"activity change, negative = inhibition",Potency
Cc1ccccc1C(=O)N(Cc1ccc(N(C)C)cc1)CC1CCCO1 (centres undefined),-16.7%,
CCOC(=O)c1[nH]c(C)c(CCC(=O)N2CCN(c3ccccc3)CC2)c1C,16.2% [at 57 µM],
Cc1cccc(-n2ncc(C(=O)N3CCc4ccccc4C3)c2C2CCN(C(=O)OC(C)(C)C)CC2)c1,28.4%,
CCOc1ccccc1N(C)C(=O)c1cc2c(s1)-c1ccccc1OC2,26.3%,
COc1ccc(CCNC(=O)c2ccc3c(c2)sc2nc(-c4ccc(C)cc4)cn23)cc1OC,43.6%,
O=S(=O)(Nc1ccc2nc(-c3cccc(Cl)c3)oc2c1)c1ccccc1,33.4%,
Oc1cc2c(cc1O)CN(C(=S)NCCc1ccc(Cl)cc1)CCC2,,50.1 µM (active)
Fc1ccc(CSc2nc(NCc3ccccc3)c3ccccc3n2)cc1,61.9%,
COc1ccc(CCn2c3c(c(=O)[nH]c2=S)CN(C(C)C)CN3)cc1OC,3.75%,
COc1ccc(NC(=S)NCC2CCN(c3ccc(OC)cc3)C2)cc1 (centres undefined),,25.1 µM (active)
COc1ccc(OC)c(NC(=O)CSC2=Nc3ccccc3C3=NC(CC(=O)NCc4ccc(F)cc4)C(=O)N23)c1 (centres undefined),-3.25%,
O=C(CN1CCN(c2ccc(O)cc2)CC1)Nc1cc(S(=O)(=O)N2CCOCC2)ccc1Cl,,79.4 µM (active)
Oc1ccc(N2CCN(C(=S)NCc3ccccc3)CC2)cc1,-18.1%,
CCOC(=O)c1cc2c(=O)n3ccccc3nc2n(CC2CCCO2)c1=NC(=O)c1ccccc1Br (centres undefined),46.8%,
CCc1ccc(NC(=O)CN2C(=O)CCSc3ccc(S(=O)(=O)N4CCCC4)cc32)cc1,18.2% [at 57 µM],
COc1cccc(NC(=O)N2CCN(C(=O)c3nsc4ccccc34)CC2)c1,51.1%,
CCc1ccc(NC(=O)CCCc2nnc3n(CCCOC)c(=O)c4sccc4n23)cc1,4.92%,
CCN(C(=O)Cn1cnc2sc(C)c(S(=O)(=O)N3CCN(c4ncccn4)CC3)c2c1=O)c1ccccc1F,46.6%,
O=C(O)c1ccc2c(c1)N(Cc1ccc(F)cc1)C(=O)c1ccccc1S2=O (centres undefined),28.1%,
COc1ccc(-c2noc(-c3ccc(N4CCN(c5ccccc5)CC4)c([N+](=O)[O-])c3)n2)cc1OC,41.2%,
COc1ccc(C2Nc3ccc(NC(=O)COC(C)=O)cc3C(=O)N2Cc2ccccc2)cc1COc1ccc(NC(C)=O)cc1 (centres undefined),33.9%,
O=C(OC12CC3CC(CC(C3)C1)C2)c1ccc(NCc2cc(O)ccc2O)cc1,,70.8 µM (active)
Cc1ccc(C(=O)NCCSc2c(C)[nH]c3ccccc23)cc1C,8.02%,
COc1cc(N2CCCC2)c(OC)cc1/C=C(/C#N)c1cccc(Br)c1,,35.5 µM (active)
